Screens as filed in PubChem.
Shown are actives, neighbours in structure and some others; about 11% of the full set was active somewhere.
VDR inh: Inhibitors of the vitamin D receptor (VDR): qHTS. Vitamin D3 receptor (Homo sapiens), P11473. VDR-SRC2-3 peptide fluorescence polarization, 2 h. Potency, µM, hits mostly inhibitors. 0.93% of 400,000 active
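Inhibition of the VDR/SRC2-3 peptide interaction is quantified by fluorescence polarization. Compounds (23 nl, pintool) incubate with the reagents for 2 hours at ambient room temperature.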
HP1b chromo inh: HTS for Inhibitors of HP1-beta Chromodomain Interactions with Methylated Histone Tails; Chromobox protein homolog 1 (Homo sapiens), P83916; AlphaScreen HP1-beta / biotin-H3K9me3 peptide binding; 0.56% of 390,000 active; Potency, µM (series often up to 114 µM), usual class: inhibitors; further: nearly all actives have a fitted effect of over 70% in size
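HP1-beta protein (50 nM final) preincubated 30 min at room temperature with biotinylated H3(1-18)K9me3 peptide (50 nM) in PBS pH 7.4, 0.01% Tween-20, then compound added for 30 min. AlphaScreen streptavidin donor/nickel chelate acceptor beads (10 ug/mL final), 30 min dark, luminescence read.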
BAZ2B inh: qHTS Assay for Inhibitors of BAZ2B | Bromodomain adjacent to zinc finger domain protein 2B (Homo sapiens), Q9UIF8 | AlphaScreen BAZ2B-H3K14Ac peptide displacement | Potency, µM (top dose mostly 114 µM), most hits filed as inhibitors | 4.4% of 360,000 active; further: nearly all actives have a fitted effect of over 60% in size
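Protein-peptide AlphaScreen: BAZ2B 50 nM, b-H3K14Ac 50 nM, 1x PBS pH 7.4 + 0.01% Tween-20. Preincubation 30 min RT; cpd 30 min RT (top 110 uM); beads 20 min RT, light-protected.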
G9a inh: qHTS Assay for Inhibitors of Histone Lysine Methyltransferase G9a | Histone-lysine N-methyltransferase EHMT2 (Homo sapiens), Q96KQ7 | G9a H3K9 monomethylation, AlphaScreen, 2 h | Potency, µM (series often up to 102 µM), most hits filed as inhibitors | 8.8% of 350,000 active; further: nearly all actives have a fitted effect of over 75% in size
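Signal arises when biotinylated H3K9 peptide, once monomethylated, bridges streptavidin donor and antibody-captured acceptor beads. Enzyme at 20 nM was preincubated 15 min with test compounds; peptide 500 nM and SAM 20 uM then reacted for 2 h.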
JMJD2A Tudor inh: qHTS Assay for Inhibitors of JMJD2A-Tudor Domain; Potency, µM (top dose mostly 114 µM), usual class: inhibitors; 4.4% of 390,000 active; Lysine-specific demethylase 4A (Homo sapiens), O75164; AlphaScreen JMJD2A-Tudor / H3K4me3 peptide binding; AID 504339, 2011; further: nearly all actives have a fitted effect of over 50% in size
Target sequence (O75164 whole entry, looked up, the tested form may be a part): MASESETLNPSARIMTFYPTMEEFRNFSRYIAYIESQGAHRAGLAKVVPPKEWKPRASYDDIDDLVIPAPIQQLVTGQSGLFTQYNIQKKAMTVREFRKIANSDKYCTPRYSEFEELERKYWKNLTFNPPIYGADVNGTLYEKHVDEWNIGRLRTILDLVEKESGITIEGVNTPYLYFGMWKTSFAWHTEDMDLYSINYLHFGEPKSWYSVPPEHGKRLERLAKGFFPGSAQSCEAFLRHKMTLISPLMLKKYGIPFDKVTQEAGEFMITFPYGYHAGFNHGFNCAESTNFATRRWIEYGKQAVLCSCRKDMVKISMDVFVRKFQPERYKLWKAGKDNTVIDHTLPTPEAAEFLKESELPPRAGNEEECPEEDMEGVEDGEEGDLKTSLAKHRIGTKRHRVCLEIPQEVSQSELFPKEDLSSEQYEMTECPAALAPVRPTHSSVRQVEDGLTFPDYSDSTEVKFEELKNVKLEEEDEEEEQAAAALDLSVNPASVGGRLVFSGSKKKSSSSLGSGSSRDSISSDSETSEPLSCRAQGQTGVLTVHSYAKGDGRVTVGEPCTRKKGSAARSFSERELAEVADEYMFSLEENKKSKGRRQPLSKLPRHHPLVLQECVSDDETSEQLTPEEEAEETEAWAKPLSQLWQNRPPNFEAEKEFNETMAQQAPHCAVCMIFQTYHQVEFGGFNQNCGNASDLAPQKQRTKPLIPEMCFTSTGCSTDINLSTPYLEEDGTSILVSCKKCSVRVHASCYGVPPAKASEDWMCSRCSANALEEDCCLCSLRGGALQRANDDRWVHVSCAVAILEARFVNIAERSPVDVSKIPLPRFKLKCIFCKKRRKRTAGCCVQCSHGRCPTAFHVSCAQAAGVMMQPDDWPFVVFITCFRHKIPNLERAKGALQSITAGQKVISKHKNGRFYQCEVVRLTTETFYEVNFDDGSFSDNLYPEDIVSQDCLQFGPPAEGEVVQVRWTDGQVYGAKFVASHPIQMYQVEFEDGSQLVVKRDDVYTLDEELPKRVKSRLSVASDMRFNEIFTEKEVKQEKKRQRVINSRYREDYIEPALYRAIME
PLK1 PBD block: qHTS for Inhibitors of PLK1-PDB (polo-like kinase 1 - polo-box domain): Primary Screen; Serine/threonine-protein kinase PLK1 (Homo sapiens), P53350; Plk1 PBD binding of FITC phosphopeptide, fluorescence polarization; Potency, µM, actives largely listed as inhibitors; 2.8% of 360,000 active; further: series mostly up to about 57 µM; nearly all actives have a fitted effect of over 65% in size
Numbers stand for hits; 0 = inactive; ? = inconclusive; - = not tested or not shown; ! = not confirmed by another sample; [ ] = remark or other dose. The call rests on the fitted dose curve; in most records, active means well fitted curve in the direction sought with a large enough effect; inconclusive means small, poorly fitted or top-dose-only effect, or another doubt; inactive means no such curve, though single readings can be large; an effect the other way counts as inactive or inconclusive.

SMILES	VDR inh	HP1b chromo inh	BAZ2B inh	G9a inh	JMJD2A Tudor inh	PLK1 PBD block
Cc1nn(C)c2c1NC(=O)CS2	-	-	-	-	-	0
CC(NC(=O)C12CC3CC(CC(C3)C1)C2)C(=O)NCCN(C)C (configuration not stated)	0	0	0	0	0[11.4 µM]	30µM
CC(C)CN(Cc1c(O)ccc2ccccc12)CC(C)C	0	0	?	-	0	?
COc1ccc(C(=O)NCc2nnc(SCC(=O)c3ccc(F)cc3)n2C)cc1OC	0	0	0	0[0.501 µM]	0	0
CCOc1ccccc1NC(=O)COC(=O)COc1cccc2c1OC(C)(C)C2	-	-	-	-	-	0
Cc1cc(C)cc(NC(=O)c2cccc(N3CCCS3(=O)=O)c2)c1	0	0	0	0	0	-
CCOC(=O)Cc1ccc(NC(=O)Nc2nnc(N3CCCCC3C)s2)cc1 (configuration not stated)	0	0	0	?	0	-
CC(NO)/C(=N\O)c1cccs1 (configuration not stated)	0	?	?	4µM	79µM	0
CC1CCCN(c2ccc3nc4ccccc4c(=O)n3n2)C1 (configuration not stated)	0	0	0	50µM	79µM	?
CCN(CC)S(=O)(=O)c1ccc(O)c(NC(=O)CN2CCc3ccccc3C2)c1	0	0	0	0	0	0
COc1ccc(Br)cc1CNCCSc1nnnn1C	0	0	0	56µM	0	0
CC(=O)Nc1ccc(S(=O)(=O)NCC(=O)OCC(=O)N2CCCCCC2)cc1	0	0	0	0	0	0
Cc1nc(N=Nc2cc(S(=O)(=O)O)ccc2S(=O)(=O)O)c(COP(=O)(O)O)c(C=O)c1O	0	-	-	-	-	-
CCOc1ccc(-c2noc(CSc3nnc(Cc4ccccc4)n3-c3cccc(C)c3)n2)cc1	0	0	0	0	?	-
CC(C)C(NC(=O)/C(=C\c1ccco1)NC(=O)c1ccco1)C(=O)O (configuration not stated)	0	0	0	39.8µM	?	0
O=C(N/N=C/C=C/c1ccco1)c1cccnc1	?	0	0	8.9µM	0	0
CCn1nc(CC(C)C)cc1C(=O)N1CCCC(Nc2ccc(OC)cc2)C1 (configuration not stated)	0	0	0	?	?	26.7µM
COc1cc(C(C)=O)ccc1OCCN1CCC(Cc2ccccc2)CC1	0	45µM	32µM	?	1.6µM	0
Cc1c(C(=O)N(C)C)sc2c1c(=O)n(-c1ccc(Cl)c(Cl)c1)c(=O)n2CC(=O)N1CCCCC1C (configuration not stated)	0	0	0	0	0	-
CCOc1ccc(-c2nnc(Nc3ccc(S(N)(=O)=O)cc3)c3ccccc23)cc1	0	0	0	0	0	-
O=C(Nc1nc2ccc(F)cc2s1)C1=COCCO1	0	0	0	50µM	0	0
CC1(CCc2ccc3c(c2)OCO3)NCCc2c1[nH]c1ccccc21 (configuration not stated)	0	0	0	50.1µM	?	0
O=C(Nc1ccc2c(c1)OCO2)c1ccc(CO)cc1	0	0	0	0[12.7 µM]	0	0
O=C(CCc1nnc2n(Cc3ccccc3Cl)c(=O)c3ccccc3n12)Nc1ccccc1	0	0	0	0	0	-
S=C(NCc1ccc2[nH]c3c(c2c1)CCCC3)Nc1ccccc1Cl	0	?	35.5µM	39.8µM	50.1µM	0
SMILES	VDR inh	HP1b chromo inh	BAZ2B inh	G9a inh	JMJD2A Tudor inh	PLK1 PBD block
COc1ccc2c(c1)CCc1cnoc1-2	0	0	-	-	0	0
COc1ccc(C(=O)n2nc(-c3ccco3)nc2SC)cc1OC	?	0	0	20µM	?	?
COc1cc(NC(=O)Cn2c([N+](=O)[O-])cnc2C)c(OC)cc1Cl	0	0	0	0[0.501 µM]	0	0
CCOC(=O)N1CCN(c2c(NCCCN(C)c3ccccc3)c(=O)c2=O)CC1	0	0	0	?	0	0
Cc1ccc(C)c(-n2c(Cc3cccs3)n[nH]c2=S)c1	0	0	0	1.58µM	10µM	0
CCSc1n[nH]c2nc3c(c(=O)n12)C1(CCCC1)Cc1ccccc1-3	0	0	0	0[0.501 µM]	0	21µM
Cc1c(-c2ccc(Cl)cc2)oc(=O)c2c(N)n(-c3ccccc3)nc12	0	0	50.1µM	0	0	0
COc1ccc(N2CCN(C(=O)c3cccc(F)c3)CC2)c([N+](=O)[O-])c1	0	0	?	0	?	0
O=C(CCNC(=O)c1ccccc1)Nc1ccc(S(=O)(=O)Nc2ncccn2)cc1	0	0	-	-	0	0
CC(NS(C)(=O)=O)C(c1cccs1)N1CCN(C)CC1 (configuration not stated)	0	0	0	0	0	0
COc1ccc(N2CCN(C(=O)c3cccc(Br)c3)CC2)c([N+](=O)[O-])c1	?	?	40µM	?	22µM	27µM
Cc1sc2nc(SCC(=O)Nc3cccc(C(=O)O)c3)[nH]c(=O)c2c1C	0	0	0	25.1µM	0	?
CCOc1cc(/C=C\[N+](=O)[O-])ccc1OCC(=O)Nc1ccccc1C	4.47µM	0	0	?	0	?
CC(C)C(NC(=O)c1ccco1)C(=O)NCc1ccc(C(=O)O)cc1 (configuration not stated)	0	0	0	0	0	0
Cc1ccc(C)c2[nH]c(=O)c(CN(Cc3ccc4c(c3)OCO4)Cc3nnnn3Cc3ccco3)cc12	0	0	0	0	0	0
CC(C)C(NC(=O)/C(=C/c1ccco1)NC(=O)c1ccc(Br)o1)C(=O)O (configuration not stated)	0	0	?	22.4µM	?	0
Cc1cccc(-n2c(-c3csc(C(C)C)c3)n[nH]c2=S)c1	0	0	0	?	?	?
COc1ccc(-n2c(Cc3cccn3C)nnc2SCC(=O)N2CCOCC2)cc1	0	0	0	71µM	0	0
Cc1ccc(OCC(=O)Nc2ccc3c(c2)nc(CCNC(=O)c2ccco2)n3C)cc1	0	0	0	0	0	-
CC(=O)N(Cc1cc(=O)[nH]c2ccccc12)c1ccccc1	0	0	?	?	0	0
CCC(C)NC(=O)CN(c1ccc(OC)cc1)S(=O)(=O)c1ccccc1 (configuration not stated)	?	0	0	0	?	21µM
CCCC(=O)N(Cc1cc(=O)[nH]c2ccccc12)c1ccccc1C	0	0	0	35.5µM	?	0
